# Hit rate of the full screen: of about 5,500 compounds, about 2,000 (36%) were called active. Not shown: some 18% with an inconclusive outcome. The list shows a part of the results. Values without a mark were called inactive. Rule as the data show it: active = normalized growth mostly below about 0.91 (no sharp cut-off); inconclusive = no clear call, values can overlap the other calls; inactive = mostly above about 0.92.
# Assay: chemical genetic growth profiling, strain panel (AID 1159580);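 also: tested at 20 µM; growth read once vehicle control cultures reached saturation at 30 °C; 1 = growth at the plate median or of vehicle wells; lower values mean less growth of the strain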
# Settings: S. cerevisiae deletion strains, growth OD
# [1] = locus YAL013W, strain DEP1, active compounds read low
# [2] = locus YBR229C, strain ROT2, active compounds read low
# [3] = locus YCL061C, strain MRC1, active compounds read low
# [4] = locus YDL101C, strain DUN1, active compounds read low
# [5] = locus YDR150W, strain NUM1, active compounds read low
# [6] = locus YEL061C, strain CIN8, active compounds read low
# [7] = locus YGR078C, strain PAC10, active compounds read low
# [8] = locus YHR030C, strain SLT2, active compounds read low
# [9] = locus YHR087W, strain rtc3, active compounds read low
# [10] = locus YJL187C, strain SWE1, active compounds read low
# [11] = locus YJR043C, strain POL32, active compounds read low
# [12] = locus YJR075W, strain HOC1, active compounds read low
# [13] = locus YKL190W, strain CNB1, active compounds read low
# [14] = locus YLR039C, strain RIC1, active compounds read low
# [15] = locus YLR058C, strain SHM2 (second series), active compounds read low
# [16] = locus YLR085C, strain ARP6, active compounds read low
# [17] = locus YLR262C, strain YPT6, active compounds read low
# [18] = locus YML094W, strain GIM5, active compounds read low
# [19] = locus YMR219W, strain ESC1, active compounds read low
# [20] = locus YMR263W, strain SAP30, active compounds read low
# [21] = locus YMR307W, strain GAS1, active compounds read low
# [22] = locus YNL153C, strain GIM3, active compounds read low
# [23] = locus YNL298W, strain CLA4 (second series), active compounds read low
# [24] = locus YNL322C, strain KRE1, active compounds read low
# [25] = locus YNR030W, strain Alg12, active compounds read low
# [26] = locus YOL006C, strain TOP1, active compounds read low
# [27] = locus YPL055C, strain LGE1, active compounds read low
# [28] = locus YPL241C, strain CIN2, active compounds read low
# [29] = locus YPR135W, strain CTF4, active compounds read low
# [30] = locus YGR229C, strain SMI1, active compounds read low
smiles,measurement,setting,value
Cc1c(S(=O)(=O)c2ccc(Cl)cc2)csc1C(=O)Nc1ccc(N2CCOCC2)c(Cl)c1,normalized growth,[1],0.992
same,normalized growth,[2],1.03
same,normalized growth,[3],1.05
same,normalized growth,[4],1.06
same,normalized growth,[5],1.05
same,normalized growth,[6],1.03
same,normalized growth,[7],1.07
same,normalized growth,[8],1.06
same,normalized growth,[9],0.999
same,normalized growth,[10],1.03
same,normalized growth,[11],1.03
same,normalized growth,[12],1.15 [resistant] (active)
same,normalized growth,[13],0.982
same,normalized growth,[14],0.992
same,normalized growth,[15],0.989
same,normalized growth,[16],0.947
same,normalized growth,[17],1.12
same,normalized growth,[18],0.988
same,normalized growth,[19],1
same,normalized growth,[20],1.03
same,normalized growth,[21],1.03
same,normalized growth,[22],1.06
same,normalized growth,[23],0.999
same,normalized growth,[24],0.991
same,normalized growth,[25],0.995
same,normalized growth,[26],1.03
same,normalized growth,[27],1.05
same,normalized growth,[28],0.984
same,normalized growth,[29],1.13
Cc1c(S(=O)(=O)c2ccc(Cl)cc2)csc1C(=O)NNc1cccc(Cl)c1,normalized growth,"locus YAR019C, strain CDC15, active compounds read low",0.964
same,normalized growth,"locus YBL105C, strain PKC1, active compounds read low",0.958
same,normalized growth,"locus YBR135W, strain CKS1, active compounds read low",0.96
same,normalized growth,"locus YBR136W, strain MEC1, active compounds read low",0.962
same,normalized growth,"locus YBR160W, strain CDC28, active compounds read low",0.957
same,normalized growth,"locus YDL017W, strain CDC7, active compounds read low",0.967
same,normalized growth,"locus YDL028C, strain MPS1, active compounds read low",0.97
same,normalized growth,[4],0.978
same,normalized growth,"locus YDL108W, strain KIN28, active compounds read low",0.973
same,normalized growth,"locus YDL132W, strain cdc53, active compounds read low",0.954
same,normalized growth,"locus YDL214C, strain PRR2, active compounds read low",0.826
same,normalized growth,"locus YDR052C, strain DBF4, active compounds read low",0.953
same,normalized growth,"locus YDR054C, strain cdc34, active compounds read low",0.947
same,normalized growth,"locus YDR226W, strain ADK1, active compounds read low",0.959
same,normalized growth,"locus YDR477W, strain SNF1, active compounds read low",0.769
same,normalized growth,"locus YER123W, strain YCK3, active compounds read low",0.574 (active)
same,normalized growth,"locus YER133W, strain GLC7, active compounds read low",0.864
same,normalized growth,"locus YFL009W, strain cdc4, active compounds read low",0.962
same,normalized growth,"locus YFL029C, strain CAK1, active compounds read low",0.959
same,normalized growth,"locus YFR003C, strain YPI1, active compounds read low",0.967
same,normalized growth,"locus YFR019W, strain FAB1, active compounds read low",0.653 (active)
same,normalized growth,"locus YFR028C, strain CDC14, active compounds read low",0.948
same,normalized growth,"locus YGR040W, strain KSS1, active compounds read low",0.811
same,normalized growth,"locus YGR052W, strain FMP48, active compounds read low",0.71
same,normalized growth,"locus YGR092W, strain DBF2, active compounds read low",0.783
same,normalized growth,[8],0.884
same,normalized growth,"locus YHR079C, strain IRE1, active compounds read low",1.01
same,normalized growth,"locus YHR082C, strain KSP1, active compounds read low",0.958
same,normalized growth,"locus YHR205W, strain SCH9, active compounds read low",0.907
same,normalized growth,"locus YIL147C, strain SLN1, active compounds read low",0.972
same,normalized growth,"locus YJL095W, strain BCK1, active compounds read low",0.679
same,normalized growth,"locus YJL128C, strain PBS2, active compounds read low",0.968
same,normalized growth,"locus YJL157C, strain FAR1, active compounds read low",0.886
same,normalized growth,"locus YJR016C, strain ILV3, active compounds read low",0.968
same,normalized growth,"locus YJR066W, strain TOR1 (second series), active compounds read low",0.684
same,normalized growth,"locus YJR066W, strain TOR1, active compounds read low",0.872
same,normalized growth,"locus YKL048C, strain ELM1, active compounds read low",0.947
same,normalized growth,"locus YKL067W, strain YNK1, active compounds read low",0.879
same,normalized growth,"locus YKL101W, strain HSL1, active compounds read low",0.948
same,normalized growth,"locus YKL193C, strain SDS22, active compounds read low",0.963
same,normalized growth,"locus YKL203C, strain TOR2, active compounds read low",0.954
same,normalized growth,"locus YLR113W, strain HOG1, active compounds read low",0.675 (active)
same,normalized growth,"locus YLR133W, strain CKI1, active compounds read low",0.81
same,normalized growth,"locus YLR403W, strain SFP1, active compounds read low",0.877
same,normalized growth,"locus YML070W, strain DAK1, active compounds read low",0.823
same,normalized growth,"locus YMR001C, strain CDC5, active compounds read low",0.961
same,normalized growth,"locus YMR205C, strain PFK2 (second series), active compounds read low",0.91
same,normalized growth,"locus YMR277W, strain FCP1, active compounds read low",0.96
same,normalized growth,"locus YNL006W, strain LST8, active compounds read low",0.963
same,normalized growth,"locus YNL020C, strain ARK1, active compounds read low",0.941
same,normalized growth,"locus YNL161W, strain CBK1, active compounds read low",0.955
same,normalized growth,"locus YNL183C, strain NPR1, active compounds read low",0.911
same,normalized growth,"locus YNL207W, strain RIO2, active compounds read low",0.969
same,normalized growth,"locus YNL222W, strain SSU72, active compounds read low",0.961
same,normalized growth,"locus YNL307C, strain MCK1 (second series), active compounds read low",0.743
same,normalized growth,"locus YOL078W, strain AVO1, active compounds read low",0.965
same,normalized growth,"locus YOL136C, strain PFK27, active compounds read low",0.889
same,normalized growth,"locus YOR119C, strain RIO1, active compounds read low",0.905
same,normalized growth,"locus YOR231W, strain MKK1, active compounds read low",0.942
same,normalized growth,"locus YOR329C, strain SCD5, active compounds read low",0.969
same,normalized growth,"locus YPL031C, strain PHO85, active compounds read low",0.852
same,normalized growth,"locus YPL153C, strain RAD53, active compounds read low",0.857
same,normalized growth,"locus YPL204W, strain HRR25, active compounds read low",0.897
same,normalized growth,"locus YPL209C, strain IPL1, active compounds read low",0.955
same,normalized growth,"locus YPL256C, strain CLN2, active compounds read low",0.733 (active)
same,normalized growth,"locus YPR025C, strain CCL1, active compounds read low",0.962
same,normalized growth,"locus YPR106W, strain ISR1, active compounds read low",0.971
same,normalized growth,"locus YPR111W, strain DBF20, active compounds read low",0.952
same,normalized growth,"strain NNK1, active compounds read low",0.966
same,normalized growth,"strain TSCII, active compounds read low",0.957
Cc1cscc1S(=O)(=O)c1ccc(Cl)cc1,normalized growth,[1],0.991
same,normalized growth,[2],0.969
same,normalized growth,[3],0.97
same,normalized growth,[4],0.966
same,normalized growth,[5],0.929
same,normalized growth,[6],0.98
same,normalized growth,[7],0.958
same,normalized growth,[30],0.981
same,normalized growth,[8],0.821
same,normalized growth,[9],0.974
same,normalized growth,[10],1
same,normalized growth,[11],0.958
same,normalized growth,[12],0.922
same,normalized growth,[13],0.991
same,normalized growth,[14],0.819
same,normalized growth,[15],0.975
same,normalized growth,[16],0.967
same,normalized growth,[17],0.833
same,normalized growth,[18],0.969
same,normalized growth,[19],0.978
same,normalized growth,[20],0.953
same,normalized growth,[21],0.855
same,normalized growth,"locus YNL128W, strain TEP1, active compounds read low",0.994
same,normalized growth,[22],0.945
same,normalized growth,[23],0.961
same,normalized growth,[24],0.975
same,normalized growth,[25],0.95
same,normalized growth,[26],0.904
same,normalized growth,[27],0.898
same,normalized growth,[28],0.953
same,normalized growth,[29],0.765
Cc1c(S(=O)(=O)c2ccc(Cl)cc2)csc1S(=O)(=O)N/N=C\c1c(Cl)cccc1Cl,normalized growth,[1],1
same,normalized growth,[2],1.01
same,normalized growth,[4],1.02
same,normalized growth,"locus YDL134C, strain PPH21, active compounds read low",0.996
same,normalized growth,[5],0.948
same,normalized growth,[6],0.991
same,normalized growth,[7],1.01
same,normalized growth,[30],1
same,normalized growth,[8],1.02
same,normalized growth,[9],0.998
same,normalized growth,[11],1.01
same,normalized growth,[12],1.03
same,normalized growth,[13],1
same,normalized growth,[14],1
same,normalized growth,[15],1.01
same,normalized growth,[16],1.04
same,normalized growth,[17],1
same,normalized growth,[18],0.988
same,normalized growth,[19],1.01
same,normalized growth,[20],0.984
same,normalized growth,[21],1.04
same,normalized growth,[22],1
same,normalized growth,[23],1.03
same,normalized growth,[24],1
same,normalized growth,[25],1.01
same,normalized growth,[26],1.03
same,normalized growth,[27],0.886
same,normalized growth,[28],0.993
same,normalized growth,[29],1

# Source: PubChem BioAssay AID1159580 (chemical genetic matrix, 2015)
